Assay results from PubChem BioAssay (NCI).
About 83,000 compounds went through this panel and 20% of them were active in at least one assay; those are over-represented in the sample as a whole.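 Values shown are percent growth following 48 h exposure of cells in 96-well plates to a single concentration of compound; below 10 was considered active.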 Values without a mark were called inactive. Activity calls are given as the source filed them.

The molecules below were run on NCI-H460 lung (assay: NCI-60 one-dose screen, 48 h (100 = growth as untreated, 0 = no growth, -100 = all killed)). Conditions: 10 µM.
Experimental: Growth inhibition of the NCI-H460 human Non-Small Cell Lung tumor cell line is measured as a screen for anti-cancer activity. Cells are grown in 96 well plates and exposed to the test compound for 48 hours. Compounds are tested at a single concentration, which is 10^-5 M for most compounds. The reported endpoint is percent growth (GI% or GIPRCNT), where numbers from 0 - 100% represent growth inhibition, and numbers from -100% - 0 represent cell death. For example, a value of 40 represents 60% growth inhibition. A value of 0 means no net growth occurred over the course of the experiment. A value of -40 indicates 40% of cells at the beginning of the experiment died by the end of the experiment. A value of -100 means all cells are dead at the end of the experiment.
NCI-60 Human Tumor Cell Lines Screen was performed using the standard one-dose NCI protocol, which is described in more detail at https://dtp.cancer.gov/discovery_development/nci-60/default.htm.
Compounds with GIPRCNT values below 10 were considered active. Activity score was based on GIPRCNT using the following formula: […]
Score is 0 for GIPRCNT values of 100 or above, 50 for GIPRCNT values of 0, and 100 for GIPRCNT values of -100.

Structure (SMILES) | growth
CCCc1c(C)nc2scc(-c3ccc(Cl)cc3)n2c1=O | 108%
COc1ccc(NC(=O)c2sc3nc4c(cc3c2N)C(O)CCC4)cc1 (stereo not given) | 48.3%
CCN(CC)c1ccc(/C=C/C2=[N+](C)c3ccccc3C2(C)C)c(C)c1 | 2.94% (active)
O=C1/C(=C/c2ccc(O)cc2)Oc2ccc(Cl)cc21 | 79.6%
COc1cc(OC)cc(-c2ccc(-c3ccc(C(=N)N)cn3)o2)c1 | -76.6% (active)
COc1ccc(-c2cc(/C=C/C(=O)c3ccc(N)cc3)[nH]n2)cc1OC | 3.19% (active)
Cc1ccc(Cl)cc1Nc1nc(C(F)(F)F)ccc1C(=O)N/N=C/c1c(Cl)cccc1Cl | -0.639% (active)
COC(=O)[C@]12CC[C@@H](C)[C@H](C)[C@@H]1C1=CC[C@@H]3[C@@]4(C)C/C(=N\O)[C@H](O)[C@@]5(C)COC(=C45)C[C@@]3(C)[C@]1(C)CC2 | -76.5% (active)
c1ccc(CNc2nc(Nc3ccc(-c4nc5ccccc5[nH]4)cc3)c3cn[nH]c3n2)cc1 | 4.06% (active)
CCN(CC)CCOC(=O)c1ccc(NC(=O)Nc2cccc(Cl)c2)cc1 | 108%
Cc1ccc(-n2nnc3c(sc4ccccc43)c2=O)cc1 | 18.3%
NC(=O)C1CCCN(Cc2c[nH]c3ccccc23)C1 (stereo not given) | 106%
CCc1ccc(Nc2cc(C)nc3nc(C)nn23)cc1 | -43.3% (active)
CCOC(=O)c1c(Cl)c2c(n1Cc1cccc(OC)c1)-c1oncc1CC2 | 9.8% (active)
Cc1cc(C)c2c(Nc3ncnc4c3sc3nc(C)cc(C)c34)n[nH]c2n1 | 104%
COc1ccc(-c2oncc2-c2cc(OC)c3c(c2)OCO3)cc1 | 11.5%
C/C(=N\NC(N)=S)C(C)(C)O | 104%
Cc1nc2cc(-n3c(-c4ccc(F)cc4)nc4ccccc4c3=O)ccc2n1Cc1ccccc1 | -38.9% (active)
CN(C)c1ccc2cc(-c3cc4c(oc3=O)-c3ccccc3OC4O)c(=O)oc2c1 (stereo not given) | 56.7%
COc1ccc(C2C=C(c3ccc(OC)c(OC)c3)N=C3SC=CN32)c(Br)c1 (stereo not given) | 87.5%

Structure (SMILES) | growth
COc1ccccc1NC1=C(N2CCCCC2)C(=O)c2ccccc2C1=O | 87.9%
C/C(=N\NC(=S)N1CCCC1)c1ccccn1 | 1.6% (active)
CC(=O)N(O)c1ccc(/C=C/c2ccccc2)cc1 | 8.15% (active)
CC(C)(C)c1ccc(OCCCCCCN2CCNCC2)cc1 | 35.4%
Nc1cc2c(cc1Cl)-c1ccc(Cl)cc1C2=O | 96.6%
COc1cc(-c2c(C#N)c(N)n3c(nc4ccccc43)c2C#N)cc(Br)c1OC | 28.4%
Cc1[nH]nc2c(=S)[nH]c(=O)[nH]c12 | 105%
Nc1c(C(=O)NC2CCCCC2)sc2nc3c(cc12)C(=O)CCC3 | 103%
Cc1ccc(/C(CS(=O)(=O)c2ccc(C)cc2)=N\O)cc1 | 106%
CCCCCCCOc1cccc(/C=C2/C(=O)N=C3SCCCN32)c1 | 82%
Cc1nc(N)sc1Sc1nc2ccc(Cl)cc2c(=O)n1-c1ccc(Oc2ccccc2)cc1 | 82%
Nc1nc(SCC#CCCl)c2[nH]cnc2n1 | 29%
CC(C)/C(=N/O)c1ccccc1 | 120%
CC(=O)Oc1ccc(C2=Cc3ccc(OC(C)=O)cc3OC2C)cc1 (stereo not given) | 33.7%
CCOc1nc(-c2ccccc2)cc2c(O)c(C(=O)N/N=C/c3ccc(OC)cc3)[nH]c(=O)c12 | 101%
COc1ccc2c(c1)/C(=C/c1cc(OC)c(OC)c(OC)c1)C(=O)N2C | -6.11% (active)
O=C/C=C/c1ccc([N+](=O)[O-])cc1Cl | 112%
COc1cc(-c2nc3ccccc3[nH]2)ccc1OCC(=O)N=Nc1c(O)[nH]c2ccccc12 | 109%
O=C(N/N=C/c1ccccc1O)c1ccccc1 | 9.53% (active)
Cc1ccc(-c2cc(C(=O)Nc3ccc(S(=O)(=O)N4CCCCC4)cc3)[nH]n2)c(O)c1 | 51.6%
